# Screens (PubChem)
# LDHA block = LDHA (human) enzyme inhibition; P00338; AID 1347041; activity change, % (values are at about 110 or 230 µM); 480,000 compounds, 0.15% hits; purified LDHA, NADH/diaphorase-resazurin fluorescence; stronger effect = lower value; in the data active = activity change below about -30%; inconclusive = mostly about -25% to -30%;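 also: plate controls were DMSO wells for no effect and wells without enzyme for full effect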
#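 Human LDH5 (2 nM) was incubated with 0.06 mM NADH and 0.2 mM pyruvate for 5 min at room temperature in Tris pH 7.4. Remaining NADH was coupled through diaphorase/resazurin, and resorufin fluorescence was read at 0 and 20 min.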
# IDH1 R132H inh = inhibitors of human mutant IDH1 R132H | IDH1-R132H enzyme, NADPH consumption, diaphorase/resazurin fluorescence | O75874 | Potency, µM (highest dose often 76.6 µM), for the others: at the top dose activity change, negative = inhibition, actives largely listed as inhibitors | 390,000 compounds, 0.093% hits | AID 602179; also: potency is read from the fitted curve at half-maximal effect; % is scaled to controls: 0 for no effect and ±100 for the full control effect; nearly all actives have a fitted effect of over 65% in size
# Target sequence (O75874 whole entry R132H, stated change not applied): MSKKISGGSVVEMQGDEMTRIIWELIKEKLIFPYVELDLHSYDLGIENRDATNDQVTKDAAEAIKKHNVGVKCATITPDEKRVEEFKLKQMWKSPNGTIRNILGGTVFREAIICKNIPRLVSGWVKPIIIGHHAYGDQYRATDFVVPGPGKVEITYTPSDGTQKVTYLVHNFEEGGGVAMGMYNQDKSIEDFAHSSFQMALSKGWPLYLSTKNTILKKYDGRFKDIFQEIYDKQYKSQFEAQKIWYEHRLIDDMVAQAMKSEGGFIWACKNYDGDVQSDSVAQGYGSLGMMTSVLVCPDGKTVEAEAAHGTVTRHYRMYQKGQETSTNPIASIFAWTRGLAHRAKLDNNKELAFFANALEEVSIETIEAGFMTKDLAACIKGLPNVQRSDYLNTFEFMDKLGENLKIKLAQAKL
#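 IDH1-R132H (0.5 ug/mL) preincubated 30 min with compound, then NADPH (0.016 mM) and alpha-KG (2 mM) added; 80 min at RT, pH 7.5. Remaining NADPH coupled via diaphorase/resazurin to fluorescence (540/590 nm); concentration-response curves normalized to no-enzyme control.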
# HEK293 tox = cytotoxicity counter-screen for GLP-1 receptor inverse agonists | AID 624418 | HEK293 cAMP-luciferase reporter cells, luminescence, 24 h | Potency, µM (highest dose often 38.3 µM), inactives show at the top dose activity change, negative = inhibition, actives largely listed as inhibitors | 410,000 compounds, 0.13% hits;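 also: loss of luciferase light is scored as toxicity; potency is read from the fitted curve at half-maximal effect; % is scaled to controls: 0 for no effect and ±100 for the full control effect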
#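 Step one: seed cells (200 cells/uL, DMEM with 10% Nu serum, 1% pen-strep). Step two: 12-hour incubation at 37 deg C. Step three: pin 23 nL compound, incubate 24 hr. Step four: add luciferase reagent, read luminescence 12 min later.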
# PTHR1 ag = activates the human parathyroid hormone receptor PTHR1. Q03431. HEK293 GP2 PTHR1 cells, GloSensor cAMP luminescence, 1 h. Potency, µM (titrated, usually from 115 µM), for inactives: at the top dose activation, most hits filed as activators. 410,000 compounds, 0.075% hits. AID 743266; also: potency is read from the fitted curve at half-maximal effect; nearly all actives have a fitted effect of over 55% in size
#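 HEK-293-derived GP2 cells expressing PTHR1 and a GloSensor cAMP reporter, 3,000/well, plated overnight, given luciferin plus IBMX (each 0.5 mM as added) for 1 h at 37 °C, then compound for 1 h at 37 °C. Luminescence was read after 15 min at room temperature.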
# GLP-1R agonist = agonists of human GLP-1 receptor. Potency, µM (series often up to 45.6 µM), without a hit: at the highest dose activation, actives largely listed as activators. P43220. AID 624172. HEK293 GLP-1R CRE-luciferase, luminescence, 4-6 h; cells express a hypersensitive GLP-1R form. 380,000 compounds, 0.007% hits; also: potency is read from the fitted curve at half-maximal effect; % of control where 0% means no effect
# GLP-1R inv ag = acts as inverse agonist at human GLP-1 receptor; P43220; HEK293 GLP-1R CRE-luciferase, luminescence, 24 h; GLP-1R form is constitutively active; Potency, µM (highest dose often 38.3 µM), inactives show top-dose activity change, negative = inhibition, most hits filed as inhibitors; 410,000 compounds, 1.6% hits; AID 624417; also: potency is read from the fitted curve at half-maximal effect; % is scaled to controls: 0 for no effect and ±100 for the full control effect; nearly all actives have a fitted effect of over 55% in size
#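 GLP-1R inverse agonism mode: basal reporter luminescence in engineered HEK293 cells measured after one day of compound exposure at 37 deg C, with a 12 min room-temperature detection step.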
# An asterisk follows results filed as active; i = inactive; ? = inconclusive; / = no result shown; [ ] = remark or other dose. Compounds with a hit are over-represented: about 1.7% of the library has one in this group of screens. Unless noted, calls follow the shape of the dose curve; as a rule, active = well fitted curve in the direction sought with a large enough effect; inconclusive = small, poorly fitted or top-dose-only effect, or another doubt; inactive = no such curve, though single readings can be large; an effect the other way counts as inactive or inconclusive.
SMILES,LDHA block,IDH1 R132H inh,HEK293 tox,PTHR1 ag,GLP-1R agonist,GLP-1R inv ag
O=C(c1cc(-c2cccs2)[nH]n1)N1CCN(c2ccccn2)CC1,-1,/,/,/,/,/
O=C(CCC(=O)N1CCC(c2noc3ccc(F)cc23)CC1)N1CCSCC1,-12,/,/,/,/,/
CCOn1c(=O)c(=O)n(OCc2ccccc2)c2ccccc21,-1,-2%,-3%,i,3%,0%
CCOc1ccc(-c2nnc(-c3ccccc3)o2)cc1,-6,-3%,-3%,-71%[57.5 µM],-13%,5µM*
CCOc1ccc(-c2cc3cc(OC)c(OC)cc3c(C)n2)cc1,-5,18%,1%,0%,9%,18%
O=C(O)/C(=C\c1ccc(F)cc1)NC(=O)c1ccco1,-21,/,/,/,/,/
Cc1ccc(S(=O)(=O)c2ccc(C)cc2)cc1,2,9%,-22%,i,-8%,-6%
Cc1ccc(C(=O)c2c(C)oc3c2C(=O)C(=O)c2ccccc2-3)cc1,31,12%,5µM*,-92%[57.5 µM],-29%,?
CC(SC1CCCC1)C(=O)Nc1ccc2c(c1)CCC2 (stereo unspecified),1,/,/,/,/,/
O=C(Oc1ccccc1)c1cc(O)c(O)c(O)c1,-35*,/,-23%,-19%,-9%,14%
CC(Nc1nc(-c2ccc(F)cc2)cs1)c1nc2cc(C(F)(F)F)ccc2n1CCCO (stereo unspecified),-1,-2%,-9%,-11%,-1%,7.9µM*
C=C1CC2(OC1=O)c1ccccc1CCc1ccccc12,-4,?,10µM*,-40%,-17%,?
COc1ccccc1CNc1nc(Nc2ccc(C)cc2C)c2sccc2n1,-8,/,-13%,-78%,0%,10µM*
Cc1sc2ncnc(N(C)Cc3cccs3)c2c1C,-3,1%,1%,-44%[57.5 µM],?,?
Cc1ccc(-c2ccc(/C=N/N3C(=O)C4C5C=CC(C6CC56)C4C3=O)o2)c([N+](=O)[O-])c1 (stereo unspecified),6,3%,-27%,-14%,2%,3.5µM*
CCOC(=O)[C@H]1[C@H]2COc3cc(OC)ccc3[C@@H]2N2C(=O)CN(CCc3c[nH]c4ccccc34)C(=O)[C@@]12C,6,2%,9%,-27%,1%,-17%
CCN(CC)CCNC(=S)NC(=O)c1cn(-c2ccccc2)nc1-c1ccc(OC)cc1,-5,2%,?,14%,19%,5µM*
COc1cccc(C#Cc2c(C=O)n(C)c3ccccc23)c1,0,6%,51%,-11%,-6%,10µM*
CC(C)c1nnc(NC(=O)c2cc(=O)c3cc(Cl)cc(Cl)c3o2)s1,-35*,/,/,/,/,/
COCCNC(=O)c1ccc(CN2CCC(Cc3ccccc3)CC2)cc1,0,3%,20%,i,-5%,-18%
COc1cccc(-n2c(C)c(C)c3c2ncn2nc(-c4ccco4)nc32)c1,-5,/,/,/,/,/
Nc1c(C(=O)Nc2c(Cl)cccc2Cl)sc2nc(-c3cccnc3)ccc12,11,/,/,/,/,/
CCc1ccc(-n2nc(C)c3c(C(=O)Nc4cc(OC)cc(OC)c4)cc(C)nc32)cc1,-7,0%,0%,-33%,/,5µM*
CC1CN(C(=O)Cc2nn(C)c(=O)c3ccccc23)CCO1 (stereo unspecified),-8,/,/,/,/,/
O=C1[C@H]2[C@@H](c3ccc(F)cc3)N3C(=O)N(c4cccc(Cl)c4)C(=O)[C@@]3(Cc3ccccc3)[C@H]2C(=O)N1C1CCCCC1,-2,3%,3%,8%,-1%,5.6µM*
SMILES,LDHA block,IDH1 R132H inh,HEK293 tox,PTHR1 ag,GLP-1R agonist,GLP-1R inv ag
Cc1ccc(NC(=O)Nc2cc(C(F)(F)F)c[nH]c2=O)cc1,-10,-4%,-11%,i,11%,10µM*
COc1ccc(NC(=O)C(=O)NCC2CCCN2S(=O)(=O)c2cc(C)ccc2C)cc1 (stereo unspecified),1,4%,?,-11%,-4%,4µM*
CCOC(=O)c1cnc(-n2nc(C)cc2C)nc1NCc1ccc2c(c1)OCO2,-5,1%,?,i,-2%,3.5µM*
O=C1[C@H]2[C@@H](c3ccc(F)cc3)N3C(=O)N(c4cccc(Cl)c4)C(=O)[C@@]3(Cc3ccc(Cl)cc3)[C@H]2C(=O)N1C1CCCCC1,2,14%,-7%,-23%,-4%,?
O=C(COc1ccc(Br)cc1)Nc1ccc(C(=O)Nc2ccccc2C(=O)O)cc1,-32*,6%,6%,-35%,0%,8%
Cn1c(C(=O)N2CCC(NC(=O)c3ccncc3)CC2)cc2ccccc21,0,/,/,/,/,/
COc1cc(/C=N/OC(C)=O)cc(OC)c1OC,0,/,/,/,/,/
Cc1cc(C)cc(Nc2cc(C(=O)NCCCN(Cc3ccccc3)C(C)C)c3ccccc3n2)c1,7,-2%,?,-31%,/,5.6µM*
COc1cccc(-c2nc(CS(=O)(=O)CC(=O)Nc3cccc(C(F)(F)F)c3)c(C)o2)c1,-30*,/,/,/,/,/
COc1cc(NC(=O)c2ccc(Cl)cc2)c(OC)cc1NC(=O)CN1CCOCC1,-3,1%,-1%,-32%[57.5 µM],-13%,-2%
COc1cccc(CN2CCC2(C)C(=O)Nc2cccc(Oc3ccccc3)c2)c1F (stereo unspecified),-7,/,?,-16%,20%,3.2µM*
NC(=O)N/N=C/c1ccc(Br)cc1,3,/,/,/,/,/
N#CC(C#N)=Cc1cn(-c2ncc(C(F)(F)F)cc2Cl)c2ccccc12,1,9%,-9%,i,-2%,7.9µM*
COc1cccc(Nc2nc(-c3ccc4c(c3)CCC(=O)N4)cs2)c1,-1,/,/,/,/,/
CCOc1ccccc1NC(=O)c1nnn(-c2ccc3c(c2)OCCO3)c1N,4,18%,-8%,-38%,7%,2.5µM*
CCOc1ccc(C2c3[nH]c4ccccc4c3CCN2C(=O)CSCc2ccc(F)cc2)cc1 (stereo unspecified),-2,14%,-12%,?,/,2.8µM*
Cc1ccc(C2(c3noc(CN4CCC(c5ccncc5)CC4)n3)CCCC2)cc1,0,8%,-19%,-32%,?,4µM*
COCCn1c(SCC(=O)N(C)CCOc2ccc(Cl)cc2)nnc1-c1ccc(Cl)cc1,9,/,/,/,/,/
Cc1c(NC(=O)c2c(NC(=O)CNC3CC3)sc3c2CCCC3)c(=O)n(-c2ccccc2)n1C,-89*,3%,-2%[1.53 µM],-2%,4%,-30%
